# Hits are enriched below; roughly 2.4% of the tested compounds scored in any of these assays.
# M1 ag = human M1 muscarinic receptor agonists, primary screen, Fluo-8 calcium fluorescence, CHO-K1 cells, HTS; Muscarinic acetylcholine receptor M1 (Homo sapiens), P11229; 360,000 tested, 0.33% active; CHO-K1 hM1, agonist mode; 0% DMSO, 100% acetylcholine EC100; AID 588814, 2011; activation, % at 3 µM;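 active = activation above the run's mean compound activation plus 3 SD, cut at about 16% in these data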;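 also: peak over basal fluorescence ratio within a 140 s kinetic read after compound addition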
# Target sequence (P11229 whole entry, looked up): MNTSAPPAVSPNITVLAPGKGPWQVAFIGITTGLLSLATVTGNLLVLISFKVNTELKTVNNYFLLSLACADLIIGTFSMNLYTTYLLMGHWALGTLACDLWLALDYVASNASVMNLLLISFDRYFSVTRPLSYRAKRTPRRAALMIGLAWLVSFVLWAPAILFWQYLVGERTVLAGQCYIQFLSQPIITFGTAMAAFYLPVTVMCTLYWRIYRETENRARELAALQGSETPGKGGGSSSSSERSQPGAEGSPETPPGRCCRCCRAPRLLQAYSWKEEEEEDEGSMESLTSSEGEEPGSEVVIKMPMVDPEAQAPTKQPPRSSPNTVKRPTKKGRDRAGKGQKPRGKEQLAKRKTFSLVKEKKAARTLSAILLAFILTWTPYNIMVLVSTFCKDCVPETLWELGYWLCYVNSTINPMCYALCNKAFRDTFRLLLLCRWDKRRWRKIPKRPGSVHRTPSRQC
# CHO-K1 Ca antag = M1 antagonist counterscreen hit in parental CHO-K1 cells. 360,000 tested, 0.6% active. ATP-induced calcium, Fluo-8 fluorescence. inhibition, % at 3 µM;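 active = inhibition above a per-plate cutoff, the plate's mean sample inhibition plus 3 SD, cut at about 24% in these data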;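 also: 0% = DMSO plus EC80 ATP and 100% = DMSO alone without ATP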
# M1 PAM = human M1 muscarinic receptor positive allosteric modulators, primary screen, CHO-K1 cells, Fluo-8 calcium fluorescence, 1536-well; Muscarinic acetylcholine receptor M1 (Homo sapiens), P11229; CHO-K1 hM1, ACh EC20; 0% = ACh EC20, 100% = maximal ACh; activation, % at 3 µM; 360,000 tested, 0.088% active; in the data active = activation above about 19%, passing the limit was not always enough
# CHO-K1 Ca ag = counter-screen for M1 agonists: effect in parental CHO-K1 cells; activation, % at 3 µM; Fluo-8 calcium fluorescence; scaled to maximal ATP response, vehicle zero; 360,000 tested, 0.48% active; AID 602248, 2012; in the data active = activation above about 15%;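 also: untransfected CHO-K1 host cells lacking M1 receptor as counterscreen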
# CHO-K1 Ca PAM = nonselective calcium activators in parental CHO-K1 cells, primary screen, counter-screen for M1 PAM project, cell-based, Fluo-8 calcium fluorescence, full deck, 1536-well | ATP EC20; 0% at ATP EC20, 100% at ATP max | activation, % at 3 µM | 360,000 tested, 0.02% active | AID 602247, 2012;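 active = activation above the run cutoff, the mean activation of all test compounds plus 3 SD, cut at about 40% in these data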;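 also: peak over basal fluorescence ratio in a 140 s read after ATP addition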
# CHRM1 antagonist = human M1 muscarinic receptor antagonists, primary screen, CHO-K1 cells, Fluo-8 calcium fluorescence, 1536-well; Muscarinic acetylcholine receptor M1 (Homo sapiens), P11229; CHO-K1 hM1, ACh EC80 antagonist; inhibition, % at 3 µM; 360,000 tested, 1.3% active;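 active = percent inhibition above its own plate's cutoff, namely the mean of that plate's compound wells plus 3 SD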;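 also: peak over basal fluorescence ratio during 140 s after agonist addition; 0% = ACh EC80 plus DMSO and 100% = DMSO alone without agonist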
# Starred values were filed as active, the others as inactive; ! = a repeat was not active.
SMILES,M1 ag,CHO-K1 Ca antag,M1 PAM,CHO-K1 Ca ag,CHO-K1 Ca PAM,CHRM1 antagonist
N#C/C(=C\c1c[nH]c2ccccc12)C(=O)NCC1CCCO1 (configuration not stated),-6.0,11.0,2.6,0.6,-9.7,1.4
COc1cccc(N2CC(NS(=O)(=O)c3ccc4ccccc4c3)CC2=O)c1 (configuration not stated),1.0,2.2,-3.7,2.6,-18.8,12.4
C/C=C(/C)C(=O)OC1CC(C)(C)C[C@H]2C3=CC[C@@H]4[C@@]5(C)CCC(O[C@@H]6O[C@@H](C(=O)O)[C@@H](O)C(O[C@@H]7OC[C@H](O)[C@@H](O)[C@@H]7O[C@@H]7OC(CO)C(O)[C@@H](O)[C@@H]7O)C6O[C@@H]6OC(CO)C(O)C(O)C6O)[C@@](C)(CO)[C@@H]5CC[C@]4(C)[C@]3(C)CC(O)[C@@]12CO (some centres not stated),62.0*,49.0*,-36.5,66.7*,-21.5,73.5*
CCCN(Cc1ccc(N(CC)CC)cc1)CC1CC1,-15.2,2.7,-32.3,0.4,-9.2,51.6*
CC1(C(=O)NS(=O)(=O)c2ccccc2Cl)CCN1C(=O)c1ccccc1CCc1ccccc1 (configuration not stated),-5.7,-7.8,0.0,0.2,8.0,-0.1
CC1CCC(C(C)C)C(OC(=O)Cn2c(-c3ccccc3)[n+](C)c3ccccc32)C1 (configuration not stated),-6.6,11.6,-16.9,5.8,13.8,42.6*!
Cc1ncc(C[n+]2csc(CCOC(=O)CC34CC5CC(CC(C5)C3)C4)c2C)c(N)n1,-12.2,-3.8,-2.8,0.5,19.4,-12.5
Cc1cccc(NC(=O)CNC(=O)CN2C(=O)NC3(CCCCC3C)C2=O)c1C (configuration not stated),-4.9,-8.7,-1.3,0.7,-12.7,0.5
CCN(CC)CCNC(=O)c1ccc(NC(=O)c2cn(-c3ccc(F)cc3)nc2-c2cccc(OC)c2)cc1,-11.3,-11.5,-30.9,1.3,13.6,99.3*
CCNC(=O)C1(C)CCN(Cc2ccc(-c3ccccc3)cc2)C1 (configuration not stated),-7.4,-4.7,-0.3,1.5,1.9,-8.6
O=C(NC(=S)Nc1ccc2c(c1)OCCO2)c1cccc(Br)c1,-6.0,-6.8,1.4,6.2,32.7,-4.4
Cc1c(C(C)NC(=O)c2cc(COc3cccc4cnccc34)on2)cnn1C (configuration not stated),1.5,5.0,-7.7,15.8*,-12.2,7.2
CCN1C(=O)c2ccccc2S(=O)(=O)c2ccc(C(=O)N3CCOCC3)cc21,-11.4,-2.7,9.1,0.7,14.8,-20.0
C[N+](C)(C)CCN(Cc1ccc(Cl)cc1)c1ccccn1,18.6*,-2.6,-8.4,-0.2,5.7,25.7*
Cc1cccc(N(C(=O)Nc2ccc(Cl)cc2)C2=NCC(C)S2)n1 (configuration not stated),-6.9,11.0,-3.8,15.2*,2.9,17.8
OC(CNCCNc1ncccc1C(F)(F)F)COc1ccc(F)cc1 (configuration not stated),40.4*,-11.6,-14.2,3.6,8.3,19.4
COc1ccc(OC)c(NC(=O)C(=O)NNC(=O)C23CC4CC(CC(C4)C2)C3)c1,8.7,-9.1,7.1,24.5*,14.8,-12.3
CC(C)(COC(=O)c1ccccc1)N1CC2CCC(C1)O2,-3.8,-19.7,16.1,0.5,15.7,-29.5
Cc1ccc(SCCNC(=S)Nc2cc(C)cc(C)c2)cc1,-2.5,-5.2,-18.6,4.5,15.0,20.9
CCCN(CCC)S(=O)(=O)c1cccc(-c2csc(C)n2)c1,1.2,2.6,3.2,21.6*,9.6,-21.8
COc1ccc(C(=O)NCCn2ccc3ccccc32)c(OC)c1,1.7,-34.5,3.7,2.3,41.3*,-25.8
CCC1CCCCN1CCCNC(=O)CSc1nc2nc(C)c(Cc3ccc(C)cc3)c(C)n2n1 (configuration not stated),-13.0,-3.2,-36.3,0.6,-22.5,68.9*
COc1ccc(-c2n[nH]c(C)c2-c2ccc(Cl)cc2)c(O)c1OC,0.1,26.5*,-9.6,5.4,3.0,34.6*
CC(Oc1ccc(F)cc1)C(=O)Nc1ccc(S(=O)(=O)NC2=NCCCCC2)cc1 (configuration not stated),23.6*,1.9,3.4,5.0,-11.1,-3.8

# High-throughput results (PubChem)
